In PubChem BioAssay (NCI):
This is part of a sample that, as a whole, favours compounds with a hit. Of some 79,000 tested, about 15% had one in any assay. The source made the active and inactive calls. Rule as the data show it: active = growth inhibition above about 70%; inactive = the rest.

Assay: NCI Yeast Anticancer Drug Screen. Data for the mgt1 strain (AID 153)
Details: S. cerevisiae mgt1 mutant growth inhibition, active compounds read high
Experimental: Growth inhibition of yeast strains with defined genetic alterations is measured as a screen for potential anti-cancer activity. Selected strains with alterations in DNA damage repair or cell cycle control were exposed to compounds and growth inhibition was measured relative to vehicle treated controls. The strain used in this assay is mgt1

Measured: growth inhibition

O=Nc1c(NO)ccc2nn(-c3ccccc3)nc12
inactive: at 1.2 µM -1% | at 3.7 µM 24%
active: at 11.0 µM 98% | at 33.0 µM 98% | at 100.0 µM 99%

CCNc1nnc(CSc2nc(-c3ccccc3)c(-c3ccccc3)[nH]2)s1
active: at 33.0 µM 87% | at 100.0 µM 73%
inactive: at 1.2 µM -9% | at 3.7 µM -11% | at 11.0 µM -18%

CCCCCCCCCCCCCC[N+](C)(CC(=O)[O-])Cc1ccccc1 (stereo not given)
active: at 11.0 µM 100% | at 33.0 µM 99% | at 100.0 µM 99%
inactive: at 1.2 µM 2% | at 3.7 µM 26%

CC(/C=C/c1ccc2c(c1)OCO2)[N+](=O)[O-] (stereo not given)
inactive: at 1.2 µM 1% | at 3.7 µM 16%
active: at 11.0 µM 99% | at 33.0 µM 99% | at 100.0 µM 99%

Cc1ccc(S(=O)(=O)NNC(=S)Nc2cccc3ccccc23)cc1
inactive: at 1.2 µM -1% | at 3.7 µM -4% | at 11.0 µM -1% | at 33.0 µM -28% | at 100.0 µM 1%

COC1=CC(=O)C2C(C1=O)C(c1ccc(Cl)cc1)[C@@H]2C (stereo not given in full)
active: at 11.0 µM 99% | at 33.0 µM 99% | at 100.0 µM 99%
inactive: at 1.2 µM 21% | at 3.7 µM 30%

COC(=O)c1cc(-c2ccc(C)cc2)[nH]c(=O)c1C#N
inactive: at 1.2 µM 0% | at 3.7 µM 0% | at 11.0 µM 0% | at 33.0 µM -1% | at 100.0 µM 0%

O=C(CC(=O)n1nc(-c2ccccc2)c(N=Nc2ccccc2C(=O)O)c1-c1ccccc1)Nc1ccc(Cl)cc1
inactive: at 1.2 µM -2% | at 3.7 µM -3% | at 11.0 µM -5% | at 33.0 µM -6% | at 100.0 µM 7%
